These results are taken from PubChem BioAssay.

Calls of active or inactive are those of the source.

Experiment [1] has as its system Plasmodium falciparum Sir2 (PF13_0152, Sir2A). Nature of the experiment: Plasmodium falciparum Sir2A binding compounds – biochemical, small-molecule microarray, 635 nm fluorescence, primary screen (AID 1098).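 Further: score merges spot fluorescence intensity with its signal-to-noise ratio.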 The following applies: fluorescence 635 nm, higher = more signal.
Experiment [2] in a line: probe aDKK1 binding to arrayed compounds – biochemical, biotinylated probe, 635/667 nm fluorescence, primary screen (AID 1099).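 Further: score merges 667nm spot fluorescence with signal to noise across triplicate slides.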 The following applies: small-molecule microarray, higher = more signal.
Experiment [3] can be described thus: probe aCHRDL2 binding to arrayed compounds – biochemical, biotinylated probe, 635/667 nm fluorescence, primary screen (AID 1100). The settings on record: small-molecule microarray, higher = more signal.
Experiment [4] can be described thus: change in splice reporter luminescence, either direction, cell-based, HEK293, spliceosome inhibition project, primary screen (AID 1101).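 Further: HEK293 cells carrying a splicing-competent luciferase reporter gene; test concentration not given here.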 The settings on record: HEK293 splicing luciferase reporter, 24 h, higher = more signal, called active from +8 up or from −8 down. (In a reporter assay the amount or activity of a reporter protein is the signal.)
In experiment [5] the target is Fibroblast growth factor 10 (Homo sapiens) (UniProt O15520). Nature of the experiment: compounds binding fibroblast growth factor 10 – biochemical, small-molecule microarray, 635 nm fluorescence, primary screen (AID 1102). The following applies: FGF10 binding, fluorescence 635 nm, higher = more signal.
Experiment [6] concerns glycogen synthase kinase-3 (GSK3A per assay name; protocol says GSK3B). Nature of the experiment: compounds binding glycogen synthase kinase-3 – biochemical, small-molecule microarray, 635 nm fluorescence, GSK3A, primary screen (AID 1103). Further: the record names both GSK3A and GSK3B. The following applies: fluorescence 635 nm, higher = more signal.
For experiment [7], the target named is Epidermal growth factor receptor (Homo sapiens) (UniProt P00533). Nature of the experiment: compounds binding epidermal growth factor receptor – biochemical, small-molecule microarray, 635 nm fluorescence, primary screen (AID 1104).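 Further: score merges 667 nm emission intensity with spot signal to noise over triplicate slides.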 The following applies: EGFR binding, higher = more signal.
The target in experiment [8] is Follistatin-related protein 3 (Homo sapiens) (UniProt O95633). Nature of the experiment: compounds binding follistatin-related protein 3 – biochemical, small-molecule microarray, 635 nm fluorescence, primary screen (AID 1105).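 Further: score merges emission near 667 nm and signal to noise per printed spot across three slides.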 The following applies: FSTL3 binding, higher = more signal.
For experiment [9], the target named is Dickkopf-related protein 1 (Homo sapiens) (UniProt O94907). Nature of the experiment: small molecules binding DKK1 protein – biochemical, small-molecule microarray, 635 nm fluorescence scan, primary screen (AID 1106).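 Further: score merges emission near 667 nm with signal to noise over three replicate slides.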 The settings on record: higher = more signal.
Experiment [10] has as its system Inhibin beta A chain (activin A). Nature of the experiment: small molecules binding activin A – biochemical, small-molecule microarray, 635 nm fluorescence scan, primary screen (AID 1107).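 Further: mouse activin A protein probed at 4.33 µg/mL on printed slides; score merges bound-protein fluorescence near 667 nm with spot signal-to-noise.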 The settings on record: INHBA, higher = more signal.
Experiment [11] deals with Human papillomavirus type 1a protein E7 (residues 44-93). Nature of the experiment: small molecules binding HPV E7 44-93 – biochemical, small-molecule microarray, residues 44-93, 635 nm fluorescence, primary screen (AID 1108).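 Further: E7 fragment applied at 1 µg/mL in TBST for 1 h at 4 C; score combines spot fluorescence with its signal to noise ratio.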 The settings on record: fluorescence 635 nm, higher = more signal.
Experiment [12] in a line: hepatitis C replication reporter changes, two-sided – Huh7 cells, luciferase reporter, HCV replication inhibitor project, primary screen (AID 1109).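 Further: huh7 hepatoma cells harbouring a luciferase neomycin HCV replicon reporter; luciferase luminescence as measure of HCV replicon replication; test concentration not given here.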 The following applies: Huh7 HCV replicon luciferase reporter, 48 h; higher = more signal.
Experiment [13] concerns the target Left-right determination factor 2 (Homo sapiens) (UniProt O00292). Nature of the experiment: small molecules binding LEFTY2 protein – biochemical, small-molecule microarray, 635 nm fluorescence scan, primary screen (AID 1110). The settings on record: higher = more signal.
Experiment [14] has as its target Calmodulin-1 (Homo sapiens) (UniProt P0DP23). Nature of the experiment: small molecules binding calmodulin-1 with EGTA – biochemical, small-molecule microarray, Cy5-labelled CALM1, profiling panel (AID 1111).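 Further: labelled calmodulin applied in Tris saline Tween buffer holding calcium plus EGTA and DTT.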 The settings on record: Cy5-CALM1 binding fluorescence, higher = more signal.
For experiment [15] the target is unchanged. Nature of the experiment: small molecules binding Ca-loaded calmodulin-1 – biochemical, small-molecule microarray, Cy5-labelled CALM1, plus calcium, artefact control for SMM control-protein annotation, profiling panel (AID 1112).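 Further: score merges spot fluorescence with signal to noise from triplicate slides.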 The following applies: Cy5-CALM1 binding fluorescence, higher = more signal.
Experiment [16] can be described thus: probe aWnt5a binding to arrayed compounds – biochemical, biotinylated probe, 635/667 nm fluorescence, primary screen (AID 1113).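 Further: score merges 667 nm fluorescence intensity with signal-to-noise per printed feature.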 The following applies: small-molecule microarray, higher = more signal.
A short description of experiment [17]: probe aShh binding to arrayed compounds – biochemical, biotinylated probe, 635/667 nm fluorescence, primary screen (AID 1114).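 Further: probe is biotin-labelled aShh protein from a stem cell growth factor screen; measures binding of labelled protein to compounds printed on the slide; score merges feature fluorescence at 667 nm with signal-to-noise.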 The following applies: small-molecule microarray, higher = more signal.
Experiment [18] is described as follows: probe aNog binding to arrayed compounds – biochemical, biotinylated probe, 635/667 nm fluorescence, primary screen (AID 1115).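 Further: probe is biotinylated aNog protein used at 0.15 µg/mL for 1 h at 4 C; z-score combines 667 nm fluorescence of each spot with its signal to noise.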 The settings on record: small-molecule microarray, higher = more signal.
The target in experiment [19] is Torsin-1A-interacting protein 1 (Homo sapiens) (UniProt Q5JTV8). Nature of the experiment: compound microarray binding of lysate hLAP1 – cell lysate, small-molecule microarray, COS7 lysate, 635/667 nm fluorescence, primary screen (AID 1116). The following applies: 635 nm fluorescence, higher = more signal.
In experiment [20] the target is Alpha-bungarotoxin (Bungarus multicinctus) (UniProt P60615). Nature of the experiment: compounds binding labelled alpha-BTX control protein – biochemical, small-molecule microarray, Alexa647 label, 635/667 nm fluorescence, artefact control for SMM control protein annotation, profiling panel (AID 1117). The settings on record: alpha-BTX-A647 binding fluorescence, higher = more signal.
Alpha-bungarotoxin (Bungarus multicinctus), sequence (P60615 whole entry, looked up): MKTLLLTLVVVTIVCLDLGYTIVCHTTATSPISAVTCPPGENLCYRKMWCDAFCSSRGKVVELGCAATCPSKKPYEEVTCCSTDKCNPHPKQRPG

Left-right determination factor 2 (Homo sapiens), sequence (O00292 whole entry, looked up): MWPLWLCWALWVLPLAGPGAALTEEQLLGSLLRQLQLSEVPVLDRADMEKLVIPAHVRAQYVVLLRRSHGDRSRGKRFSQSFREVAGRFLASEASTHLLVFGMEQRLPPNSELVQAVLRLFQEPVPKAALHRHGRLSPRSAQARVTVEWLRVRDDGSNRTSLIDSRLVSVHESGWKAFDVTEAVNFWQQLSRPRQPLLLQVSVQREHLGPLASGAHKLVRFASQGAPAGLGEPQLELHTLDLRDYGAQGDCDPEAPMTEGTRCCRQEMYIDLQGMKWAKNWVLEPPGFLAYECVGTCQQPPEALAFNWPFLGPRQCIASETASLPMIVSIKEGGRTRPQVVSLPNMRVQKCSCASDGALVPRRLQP
Dickkopf-related protein 1 (Homo sapiens), sequence (O94907 whole entry, looked up): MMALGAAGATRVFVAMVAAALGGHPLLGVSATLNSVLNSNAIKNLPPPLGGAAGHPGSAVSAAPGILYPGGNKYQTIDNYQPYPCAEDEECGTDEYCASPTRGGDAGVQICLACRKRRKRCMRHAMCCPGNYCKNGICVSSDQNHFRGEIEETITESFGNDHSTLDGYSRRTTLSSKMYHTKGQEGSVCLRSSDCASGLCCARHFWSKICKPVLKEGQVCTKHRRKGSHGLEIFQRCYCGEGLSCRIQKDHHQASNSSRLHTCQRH
Fibroblast growth factor 10 (Homo sapiens), sequence (O15520 whole entry, looked up): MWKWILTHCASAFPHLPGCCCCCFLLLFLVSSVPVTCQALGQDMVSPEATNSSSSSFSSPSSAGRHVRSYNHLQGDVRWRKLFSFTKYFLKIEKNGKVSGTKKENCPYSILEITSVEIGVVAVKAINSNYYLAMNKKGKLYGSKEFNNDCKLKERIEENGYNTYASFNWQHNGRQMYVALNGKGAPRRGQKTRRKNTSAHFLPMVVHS
Torsin-1A-interacting protein 1 (Homo sapiens), sequence (Q5JTV8 whole entry, looked up): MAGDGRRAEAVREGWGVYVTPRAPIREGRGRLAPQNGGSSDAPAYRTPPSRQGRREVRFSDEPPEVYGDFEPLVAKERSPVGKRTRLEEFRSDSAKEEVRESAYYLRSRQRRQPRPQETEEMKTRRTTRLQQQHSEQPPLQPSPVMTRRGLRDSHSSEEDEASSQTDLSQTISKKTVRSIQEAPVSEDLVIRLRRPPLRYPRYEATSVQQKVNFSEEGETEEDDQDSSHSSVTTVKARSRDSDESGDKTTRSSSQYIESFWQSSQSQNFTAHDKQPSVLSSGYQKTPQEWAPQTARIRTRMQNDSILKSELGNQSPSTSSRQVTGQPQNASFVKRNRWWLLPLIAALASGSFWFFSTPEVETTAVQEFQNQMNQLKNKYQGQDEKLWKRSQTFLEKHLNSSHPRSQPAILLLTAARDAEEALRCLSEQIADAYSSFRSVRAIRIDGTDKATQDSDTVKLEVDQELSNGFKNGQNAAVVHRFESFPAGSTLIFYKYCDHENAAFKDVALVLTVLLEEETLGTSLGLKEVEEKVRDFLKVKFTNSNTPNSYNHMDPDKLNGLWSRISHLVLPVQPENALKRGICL
Epidermal growth factor receptor (Homo sapiens), sequence (P00533 whole entry, looked up): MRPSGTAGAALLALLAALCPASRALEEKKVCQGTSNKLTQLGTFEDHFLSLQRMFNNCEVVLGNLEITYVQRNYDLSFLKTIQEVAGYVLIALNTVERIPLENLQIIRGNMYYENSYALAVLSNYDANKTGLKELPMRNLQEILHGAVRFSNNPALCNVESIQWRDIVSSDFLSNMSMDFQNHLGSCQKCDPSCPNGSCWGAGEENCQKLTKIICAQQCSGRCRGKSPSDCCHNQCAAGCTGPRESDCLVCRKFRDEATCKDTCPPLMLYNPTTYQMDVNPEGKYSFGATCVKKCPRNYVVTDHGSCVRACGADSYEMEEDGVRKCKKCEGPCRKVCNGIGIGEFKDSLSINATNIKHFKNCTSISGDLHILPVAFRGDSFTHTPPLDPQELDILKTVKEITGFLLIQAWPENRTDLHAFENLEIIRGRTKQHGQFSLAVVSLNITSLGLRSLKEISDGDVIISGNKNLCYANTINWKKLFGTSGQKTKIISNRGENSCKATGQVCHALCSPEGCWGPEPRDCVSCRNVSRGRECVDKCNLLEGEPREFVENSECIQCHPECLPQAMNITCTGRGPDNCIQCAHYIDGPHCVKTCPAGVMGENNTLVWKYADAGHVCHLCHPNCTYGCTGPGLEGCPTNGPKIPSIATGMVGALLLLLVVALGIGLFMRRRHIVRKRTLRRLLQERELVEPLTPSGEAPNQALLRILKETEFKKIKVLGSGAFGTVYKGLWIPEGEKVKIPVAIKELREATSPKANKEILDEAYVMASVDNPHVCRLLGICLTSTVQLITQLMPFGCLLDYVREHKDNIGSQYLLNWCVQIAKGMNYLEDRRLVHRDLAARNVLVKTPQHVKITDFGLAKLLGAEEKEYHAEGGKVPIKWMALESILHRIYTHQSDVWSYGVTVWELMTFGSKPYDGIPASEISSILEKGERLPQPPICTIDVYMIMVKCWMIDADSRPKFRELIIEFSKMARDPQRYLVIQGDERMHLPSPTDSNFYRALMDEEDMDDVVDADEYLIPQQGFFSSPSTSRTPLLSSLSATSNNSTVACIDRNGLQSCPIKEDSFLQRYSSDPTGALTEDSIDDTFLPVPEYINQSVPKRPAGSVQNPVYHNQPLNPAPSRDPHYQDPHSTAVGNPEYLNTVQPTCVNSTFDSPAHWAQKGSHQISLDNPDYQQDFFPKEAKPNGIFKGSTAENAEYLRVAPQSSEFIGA
Follistatin-related protein 3 (Homo sapiens), sequence (O95633 whole entry, looked up): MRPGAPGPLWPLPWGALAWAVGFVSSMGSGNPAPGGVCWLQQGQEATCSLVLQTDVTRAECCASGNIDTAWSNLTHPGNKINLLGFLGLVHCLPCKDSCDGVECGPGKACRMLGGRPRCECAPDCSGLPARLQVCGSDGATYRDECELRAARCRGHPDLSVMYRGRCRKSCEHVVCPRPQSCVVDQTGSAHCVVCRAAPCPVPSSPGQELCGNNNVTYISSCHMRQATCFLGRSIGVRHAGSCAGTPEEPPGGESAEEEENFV

With `CO[C@H]1O[C@H](CO)[C@@H](OC(=O)Nc2ccc3c(c2)OCO3)[C@H](OC(=O)Nc2ccccc2-c2ccccc2)[C@@H]1OC(=O)Nc1ccccc1-c1ccccc1`, the composite z-score in [1] is 1.29; in [2], 0.277; in experiment [3], 0.542; in experiment [5], 1.38; in [6] it was 1.15; in experiment [7], 0.23. Moreover, the composite z-score in [8] is 0.936; in [9], 0.271; in experiment [10], -0.548; in experiment [11], 1.36; in experiment [13] it was 0.232; in experiment [14], 1.6. In addition, the composite z-score worked out at 0.116 in [15]; 0.0601 in [16]; 0.184 in [17]; 0.902 in experiment [18]; 1.28 in experiment [19]; 0.614 in [20]. In addition, the z-score was 0.176 (inactive) in experiment [4] and -2.26 in experiment [12].
Consider `CC(C)=NOCc1cccc(-c2cc(-c3ccccc3)no2)c1`, for which the composite z-score in experiment [1] is 0.379; in [2], -0.208; in [3], -0.609; in experiment [5], 0.637; in [6], 0.787; in experiment [7] it was -0.137. Besides, the composite z-score was 0.597 in [8]; 0.494 in experiment [9]; -0.21 in experiment [10]; 0.332 in [11]; 0.71 in experiment [13]; 0.0463 in experiment [14]. Moreover, the composite z-score in [15] was -0.823; in experiment [16], -0.0874; in experiment [17] it was 0.0952; in [18] it was -0.161; in [19] it was 0.237; in experiment [20], 0.553. In addition, the results for the z-score in [4] and in experiment [12] were 0.342 (inactive) and -0.149, respectively.
Turning to `C=CC[C@@H]1C=C[C@H](ON=C[C@@H](OC)[C@H](C)C=CCC(=O)OC)[C@@H](CO)O1`, the composite z-score in [1] was -0.433; in experiment [2], -0.0759; in [3], -0.615; in [5], 0.423; in [6], 0.306; in [7], -0.0453. Also, the composite z-score in [8] is 0.343; in [9], 0.17; in [10], 0.496; in experiment [11], 0.241; in [13], 0.283; in [14], -0.67. Moreover, the composite z-score in experiment [15] is -1.65; in experiment [16], -0.0222; in [17], -0.0035; in [18], -0.526; in [19] it was 0.848; in experiment [20], -0.741. Besides, the figures for the z-score in experiment [4] and in experiment [12] were 0.653 (inactive) and -0.581, respectively.
Consider `COC(=O)CC=C[C@@H](C)[C@@H](C=NO[C@H](C)c1cn([C@@H]2COC[C@H]2O)nn1)OC`, for which the composite z-score in experiment [1] is 0.626; in [2] it was -0.43; in experiment [3], -0.611; in experiment [5] it was 0.739; in [6] it was 0.617; in [7] it was 0.856. Besides, the composite z-score in experiment [8] was 1.06; in [9] it was 0.492; in [10], -0.335; in experiment [11], 0.768; in experiment [13] it was 0.589; in [14] it was -0.662. The composite z-score is -0.793 in [15]; -0.0478 in experiment [16]; -0.291 in [17]; -0.0762 in experiment [18]; -0.306 in experiment [19]; 1.01 in experiment [20]. In addition, the z-score in experiment [4] is 0.605 (inactive); in experiment [12] it was 0.128.
With `COC(=O)[C@H](C)NC(=O)CCC1CC(OC(=O)NCc2cccc3ccccc23)CC2(CCCC(COC(=O)NCC3CCCCC3)O2)O1` (stereo not given in full), the composite z-score in experiment [1] is 0.534; in [2] it was -0.0762; in experiment [3], -0.86; in experiment [5] it was 1.47; in [6] it was 1.36; in experiment [7], 1.15. The composite z-score in experiment [8] was 1.08; in experiment [9], 0.528; in [10] it was -0.564; in [11], 1.32; in experiment [13] it was 0.776; in experiment [14], 0.708. Moreover, the composite z-score in [15] was -0.798; in experiment [16], -0.174; in [17], -0.0035; in [18], -0.501; in experiment [19] it was 0.587; in [20] it was 0.585. Moreover, the z-score in experiment [4] was -0.397 (inactive); in [12], -0.411.
